From PubChem BioAssay (Tox21)
Where “and” joins values, the source holds several entries; their conditions need not be identical. Equal entries are not always repeated. Records with an inconclusive call do not appear. A call without a number means that no potency is given here. Calls of active or inactive are those of the source. Unless noted, calls come from the whole dose curve; as a rule, active = well fitted curve in the direction sought with a large enough effect in the repeat runs; inconclusive = weak or mixed curves; inactive = no such curve, though single readings can be large; an effect the other way counts as inactive or inconclusive.

Key:
[1] = Human pregnane X receptor (PXR) small molecule agonists, qHTS cell viability counter screen (AID 1346977); note: nearly all actives have a fitted effect of over 50% in size
Summary of the method: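 Viability counter screen: CellTiter-Fluor signal in PXR-Luc HepG2 cells, 24hr compound exposure, 37C, 5% CO2.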

[2] = Caspase-3/7 induction in HepG2 cells by small molecules, qHTS assay (AID 1346978); note: nearly all actives have a fitted effect of over 15% in size; note: potency is the fitted concentration of half-maximal effect
Summary of the method: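 Wild-type HepG2 cells, 2,000/well, settled 5 hr at 37 C and 5% CO2, then compound-treated for 17 hr; caspase-3/7 activity read by luminescent Caspase-Glo 3/7 after 30 min at room temperature.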

[3] = Caspase-3/7 induction in CHO-K1 cells by small molecules, qHTS assay (AID 1346980); note: nearly all actives have a fitted effect of over 15% in size; note: potency is the fitted concentration of half-maximal effect
Summary of the method: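 Wild-type CHO-K1 cells exposed to compounds for 17hr at 37 C, 5% CO2. Caspase-3/7 activity then measured by Caspase-Glo 3/7 luminescence after 30min at room temperature.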

[4] = molecular target: Nuclear receptor subfamily 1 group I member 2 (Homo sapiens) (UniProt O75469); experiment: Human pregnane X receptor (PXR) small molecule agonists, qHTS assay (AID 1346982); note: nearly all actives have a fitted effect of over 35% in size; note: potency is the fitted concentration of half-maximal effect
Summary of the method: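 Compound-induced hPXR transactivation of a CYP3A4 luciferase reporter was scored in HepG2 PXR-Luc cells over 24 hr at 37 C, 5% CO2, by luminescence.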

[5] = molecular target: Acetylcholinesterase (Homo sapiens) (UniProt P22303); experiment: Acetylcholinesterase (AChE) small molecule antagonists: colormetric cell-based qHTS assay (AID 1347395; calls by dose curve; note: nearly all actives have a fitted effect of over 30% in size; note: potency is the fitted concentration of half-maximal effect)
Summary of the method: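 Homogeneous whole-cell format. SH-SY5Y cells seeded overnight, dosed with compound (30 min, 37 C, 5% CO2), then given DTNB/acetylthiocholine cocktail for 90 min at 37 C; colorimetric signal.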

[6] = molecular target: Acetylcholinesterase (Homo sapiens) (UniProt P22303); experiment: Acetylcholinesterase (AChE) small molecule antagonists: enzyme-based qHTS assay (AID 1347397; calls by dose curve; note: nearly all actives have a fitted effect of over 55% in size); conditions: Potency: AChE enzyme activity inhibition
Summary of the method: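 Recombinant human AChE (50 mU/mL) preincubated with compound 30 min at room temperature; acetylthiocholine plus DTNB then added, and thiocholine formation read colorimetrically after 10 min at room temperature. DMSO served as vehicle control.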

[7] = molecular target: Acetylcholinesterase (Homo sapiens) (UniProt P22303); experiment: Acetylcholinesterase (AChE) small molecule antagonists: fluorescence cell-based qHTS assay (AID 1347398; calls by dose curve; note: nearly all actives have a fitted effect of over 50% in size); conditions: Potency: AChE activity
Summary of the method: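 SH-SY5Y cells (2000/well), attached overnight, incubated with compound 30 min at 37 C. Acetylthiocholine plus Thiolite Green then added for 40 min at room temperature. Thiocholine fluorescence (Ex/Em 490/520 nm) reports cellular AChE activity.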

[8] = molecular target: Acetylcholinesterase (Homo sapiens) (UniProt P22303); experiment: Acetylcholinesterase (AChE) small molecule antagonists: enzyme-based qHTS assay with human liver microsomes (AID 1347399; calls by dose curve; note: nearly all actives have a fitted effect of over 60% in size); conditions: Potency: qHTS inhibition
Summary of the method: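 Recombinant human AChE (50 mU/mL in the enzyme mix) and human liver microsomes (0.25 mg/mL final) were preincubated with compound and NADPH (0.25 mg/mL final) for 30 min at 37 C. Acetylthiocholine/DTNB was then added; thiocholine was read colorimetrically after 10 min at room temperature.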

[9] = molecular target: Cytochrome P450 2D6 (Homo sapiens) (UniProt P10635); experiment: Cytochrome P450 Family 2 Subfamily D Member 6 (CYP2D6) small molecule antagonists: luciferase reporter qHTS assay (AID 1671196); note: nearly all actives have a fitted effect of over 50% in size; note: potency is the fitted concentration of half-maximal effect
Summary of the method: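 Each well received CYP2D6 with its proluciferin substrate and chemical, sat 10 min, then got NADPH regeneration solution for 1 h at room temperature. Luminescence in RLU served as the activity measure.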

[10] = molecular target: Cytochrome P450 2C19 (Homo sapiens) (UniProt P33261); experiment: Cytochrome P450 Family 2 Subfamily C Member 19 (CYP2C19) small molecule antagonists: luciferase reporter qHTS assay (AID 1671197); note: nearly all actives have a fitted effect of over 65% in size; note: potency is the fitted concentration of half-maximal effect
Summary of the method: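 Compounds were tested on CYP2C19 activity via proluciferin conversion to luciferin. The 37C, 1 h reaction followed NADPH addition; detection reagent stopped it.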

[11] = molecular target: Cytochrome P450 2C9 (Homo sapiens) (UniProt P11712); experiment: Cytochrome P450 Family 2 Subfamily C Member 9 (CYP2C9) small molecule antagonists: luciferase reporter qHTS assay (AID 1671198); note: nearly all actives have a fitted effect of over 50% in size; note: potency is the fitted concentration of half-maximal effect
Summary of the method: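 P450-Glo proluciferin substrate with CYP2C9 enzyme; 10 min RT preincubation, then NADPH regeneration 1 h at 37C; luciferin detection reagent 20 min RT, luminescence in relative luminescence units.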

[12] = molecular target: Voltage-gated inwardly rectifying potassium channel KCNH2 (Homo sapiens) (UniProt Q12809); experiment: Human Ether-a-go-go-Related Gene (hERG) channel small molecule antagonists: fluorescence cell-based qHTS assay (AID 1671200); note: nearly all actives have a fitted effect of over 50% in size; note: potency is the fitted concentration of half-maximal effect
Summary of the method: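 Thallium served as the potassium surrogate; its influx into dye-loaded U2OS cells carrying the channel was measured by fluorescence over 2 min.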

[13] = molecular target: Cytochrome P450 3A4 (Homo sapiens) (UniProt P08684); experiment: Cytochrome P450 Family 3 Subfamily A Member 4 (CYP3A4) small molecule antagonists: luciferase reporter qHTS assay (AID 1671201); note: nearly all actives have a fitted effect of over 50% in size; note: potency is the fitted concentration of half-maximal effect
Summary of the method: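 Relative luminescence units after 20 min with luciferin detection reagent served as read-out. Beforehand, CYP3A4 turned over a proluciferin substrate for 1 h at room temperature with NADPH regeneration, following 10 min compound preincubation.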

[14] = Caspase-3/7 induction in CHO-K1 cells by small molecules, qHTS cell viability counter screen (AID 1346979); note: nearly all actives have a fitted effect of over 35% in size; note: potency is the fitted concentration of half-maximal effect
Summary of the method: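 Viability readout by fluorescence (CellTiter-Fluor) on wild-type CHO-K1 cells exposed for 16hr at 37C and 5% CO2 to compounds delivered in DMSO; reagent incubated 1hr before reading.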

[15] = Caspase-3/7 induction in HepG2 cells by small molecules, qHTS cell viability counter screen (AID 1346981); note: nearly all actives have a fitted effect of over 30% in size; note: potency is the fitted concentration of half-maximal effect
Summary of the method: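 Viability determined by CellTiter-Fluor fluorescence in HepG2 wells also used for the luminescent Caspase-Glo 3/7 read. Compounds were present for 16 hr at 37 C, 5% CO2 before reagent addition.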

[16] = molecular target: Cytochrome P450 1A2 (Homo sapiens) (UniProt P05177); experiment: Cytochrome P450 Family 1 Subfamily A Member 2 (CYP1A2) small molecule antagonists: luciferase reporter qHTS assay (AID 1671199); note: nearly all actives have a fitted effect of over 50% in size; note: potency is the fitted concentration of half-maximal effect
Summary of the method: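 Enzymatic CYP1A2 assay, human, luminescent: 10 min compound–enzyme–substrate preincubation, 1 h NADPH-dependent turnover, 20 min detection step, room temperature throughout. Reduced light indicates lower CYP1A2 activity.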

Sequence of Cytochrome P450 3A4 (Homo sapiens) (P08684 whole entry, looked up): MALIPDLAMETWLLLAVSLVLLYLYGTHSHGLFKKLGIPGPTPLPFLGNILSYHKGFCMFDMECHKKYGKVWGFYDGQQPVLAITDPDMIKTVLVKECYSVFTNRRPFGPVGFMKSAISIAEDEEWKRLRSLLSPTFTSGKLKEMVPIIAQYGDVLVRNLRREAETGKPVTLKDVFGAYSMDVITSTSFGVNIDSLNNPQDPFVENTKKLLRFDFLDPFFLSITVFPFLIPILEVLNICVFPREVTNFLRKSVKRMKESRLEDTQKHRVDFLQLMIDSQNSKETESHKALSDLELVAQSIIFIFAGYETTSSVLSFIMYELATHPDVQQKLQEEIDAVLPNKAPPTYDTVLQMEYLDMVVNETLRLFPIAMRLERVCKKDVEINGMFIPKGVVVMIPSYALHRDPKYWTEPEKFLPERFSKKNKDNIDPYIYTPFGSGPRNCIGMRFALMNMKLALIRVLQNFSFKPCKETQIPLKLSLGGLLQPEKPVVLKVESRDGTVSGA
Sequence of Acetylcholinesterase (Homo sapiens) (P22303 whole entry, looked up): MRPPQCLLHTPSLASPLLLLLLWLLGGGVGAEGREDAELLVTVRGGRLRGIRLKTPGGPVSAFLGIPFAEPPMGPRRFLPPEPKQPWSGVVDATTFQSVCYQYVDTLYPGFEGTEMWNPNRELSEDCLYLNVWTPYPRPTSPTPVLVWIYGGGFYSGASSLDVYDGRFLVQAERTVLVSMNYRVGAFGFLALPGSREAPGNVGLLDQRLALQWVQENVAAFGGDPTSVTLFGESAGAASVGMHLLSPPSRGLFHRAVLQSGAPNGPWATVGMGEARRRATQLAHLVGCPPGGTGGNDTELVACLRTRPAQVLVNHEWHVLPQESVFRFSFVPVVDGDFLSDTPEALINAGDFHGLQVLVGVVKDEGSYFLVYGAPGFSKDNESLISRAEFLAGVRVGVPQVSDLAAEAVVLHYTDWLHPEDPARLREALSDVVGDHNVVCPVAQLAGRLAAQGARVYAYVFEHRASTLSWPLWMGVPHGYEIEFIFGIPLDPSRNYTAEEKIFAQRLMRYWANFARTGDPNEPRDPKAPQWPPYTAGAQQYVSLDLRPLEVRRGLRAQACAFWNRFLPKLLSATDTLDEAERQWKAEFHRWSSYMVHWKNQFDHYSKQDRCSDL
Sequence of Nuclear receptor subfamily 1 group I member 2 (Homo sapiens) (O75469 whole entry, looked up): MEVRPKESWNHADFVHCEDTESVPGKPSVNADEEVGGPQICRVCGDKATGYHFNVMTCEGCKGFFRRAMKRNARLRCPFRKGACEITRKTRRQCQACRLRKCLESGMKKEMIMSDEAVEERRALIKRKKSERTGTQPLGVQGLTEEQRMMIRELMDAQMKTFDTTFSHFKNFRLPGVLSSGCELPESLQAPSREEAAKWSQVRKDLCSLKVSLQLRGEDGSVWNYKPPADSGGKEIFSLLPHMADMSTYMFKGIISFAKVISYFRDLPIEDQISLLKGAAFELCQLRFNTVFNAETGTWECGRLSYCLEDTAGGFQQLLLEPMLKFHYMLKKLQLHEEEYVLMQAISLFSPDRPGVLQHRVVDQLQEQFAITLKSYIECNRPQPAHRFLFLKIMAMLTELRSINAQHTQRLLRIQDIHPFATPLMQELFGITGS
Sequence of Voltage-gated inwardly rectifying potassium channel KCNH2 (Homo sapiens) (Q12809 whole entry, looked up): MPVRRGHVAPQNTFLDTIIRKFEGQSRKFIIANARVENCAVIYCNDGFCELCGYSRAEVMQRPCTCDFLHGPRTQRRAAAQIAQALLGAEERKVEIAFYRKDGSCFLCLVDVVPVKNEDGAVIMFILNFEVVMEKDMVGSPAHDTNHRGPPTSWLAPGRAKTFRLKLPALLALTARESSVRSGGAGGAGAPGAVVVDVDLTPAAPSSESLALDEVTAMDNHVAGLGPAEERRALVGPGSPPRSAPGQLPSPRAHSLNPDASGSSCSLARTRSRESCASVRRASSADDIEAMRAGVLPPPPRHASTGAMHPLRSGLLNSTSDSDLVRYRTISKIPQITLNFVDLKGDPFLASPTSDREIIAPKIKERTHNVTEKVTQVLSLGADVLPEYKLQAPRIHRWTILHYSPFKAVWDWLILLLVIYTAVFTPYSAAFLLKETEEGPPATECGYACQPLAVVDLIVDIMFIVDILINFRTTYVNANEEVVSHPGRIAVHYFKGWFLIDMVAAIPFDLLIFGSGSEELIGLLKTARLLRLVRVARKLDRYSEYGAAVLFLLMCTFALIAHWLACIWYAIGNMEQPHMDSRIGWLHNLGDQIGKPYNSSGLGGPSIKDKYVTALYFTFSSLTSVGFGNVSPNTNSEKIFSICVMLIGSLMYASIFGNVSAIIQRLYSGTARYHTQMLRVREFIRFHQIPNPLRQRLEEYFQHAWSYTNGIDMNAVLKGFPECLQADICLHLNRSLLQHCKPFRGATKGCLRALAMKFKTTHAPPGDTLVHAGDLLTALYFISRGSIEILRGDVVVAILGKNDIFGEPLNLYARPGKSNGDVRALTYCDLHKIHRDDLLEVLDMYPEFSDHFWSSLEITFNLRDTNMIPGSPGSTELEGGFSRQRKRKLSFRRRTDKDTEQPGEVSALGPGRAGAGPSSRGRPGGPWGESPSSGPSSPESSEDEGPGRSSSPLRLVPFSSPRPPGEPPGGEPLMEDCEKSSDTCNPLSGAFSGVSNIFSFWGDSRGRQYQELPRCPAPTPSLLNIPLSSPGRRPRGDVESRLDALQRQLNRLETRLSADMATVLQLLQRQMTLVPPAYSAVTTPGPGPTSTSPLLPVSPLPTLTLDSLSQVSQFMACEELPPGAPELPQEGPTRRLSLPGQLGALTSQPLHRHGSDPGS
Sequence of Cytochrome P450 2C19 (Homo sapiens) (P33261 whole entry, looked up): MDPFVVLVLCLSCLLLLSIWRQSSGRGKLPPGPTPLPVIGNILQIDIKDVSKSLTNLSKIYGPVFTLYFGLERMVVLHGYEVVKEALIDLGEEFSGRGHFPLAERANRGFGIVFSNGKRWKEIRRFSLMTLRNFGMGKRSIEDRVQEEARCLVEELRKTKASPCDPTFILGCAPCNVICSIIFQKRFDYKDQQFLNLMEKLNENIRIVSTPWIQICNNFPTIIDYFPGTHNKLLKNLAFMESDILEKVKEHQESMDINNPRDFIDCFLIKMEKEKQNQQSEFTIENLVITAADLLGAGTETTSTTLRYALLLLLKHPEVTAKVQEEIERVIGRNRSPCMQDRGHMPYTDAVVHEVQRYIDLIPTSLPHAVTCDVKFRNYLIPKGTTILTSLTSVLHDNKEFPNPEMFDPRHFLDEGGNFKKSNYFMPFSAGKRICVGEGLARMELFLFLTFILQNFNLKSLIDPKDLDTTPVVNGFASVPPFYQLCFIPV
Sequence of Cytochrome P450 2D6 (Homo sapiens) (P10635 whole entry, looked up): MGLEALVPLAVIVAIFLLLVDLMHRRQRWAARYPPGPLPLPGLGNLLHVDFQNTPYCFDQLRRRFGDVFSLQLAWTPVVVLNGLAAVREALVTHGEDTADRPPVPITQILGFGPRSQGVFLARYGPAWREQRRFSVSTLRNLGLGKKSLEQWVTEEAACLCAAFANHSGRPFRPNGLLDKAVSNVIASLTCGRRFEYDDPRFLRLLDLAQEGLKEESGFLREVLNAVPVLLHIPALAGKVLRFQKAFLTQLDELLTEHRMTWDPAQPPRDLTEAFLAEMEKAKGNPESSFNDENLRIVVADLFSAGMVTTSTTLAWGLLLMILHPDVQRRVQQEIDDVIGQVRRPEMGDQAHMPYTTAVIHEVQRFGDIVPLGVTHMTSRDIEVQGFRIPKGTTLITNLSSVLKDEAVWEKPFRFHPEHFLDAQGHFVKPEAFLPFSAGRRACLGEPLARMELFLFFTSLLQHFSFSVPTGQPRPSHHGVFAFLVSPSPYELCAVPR
Sequence of Cytochrome P450 1A2 (Homo sapiens) (P05177 whole entry, looked up): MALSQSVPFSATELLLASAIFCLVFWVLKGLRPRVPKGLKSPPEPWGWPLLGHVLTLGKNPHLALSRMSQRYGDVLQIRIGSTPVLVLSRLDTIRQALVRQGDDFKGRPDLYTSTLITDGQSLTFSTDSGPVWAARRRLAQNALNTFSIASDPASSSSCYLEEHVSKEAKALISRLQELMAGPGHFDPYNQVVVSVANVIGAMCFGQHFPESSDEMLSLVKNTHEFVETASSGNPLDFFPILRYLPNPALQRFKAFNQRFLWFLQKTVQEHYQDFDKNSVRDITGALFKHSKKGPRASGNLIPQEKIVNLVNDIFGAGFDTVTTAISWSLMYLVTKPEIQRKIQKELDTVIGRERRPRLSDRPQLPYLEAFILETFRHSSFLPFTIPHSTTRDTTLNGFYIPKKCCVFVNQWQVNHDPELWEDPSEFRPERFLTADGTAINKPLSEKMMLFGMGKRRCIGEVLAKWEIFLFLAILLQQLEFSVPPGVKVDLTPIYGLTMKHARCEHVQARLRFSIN
Sequence of Cytochrome P450 2C9 (Homo sapiens) (P11712 whole entry, looked up): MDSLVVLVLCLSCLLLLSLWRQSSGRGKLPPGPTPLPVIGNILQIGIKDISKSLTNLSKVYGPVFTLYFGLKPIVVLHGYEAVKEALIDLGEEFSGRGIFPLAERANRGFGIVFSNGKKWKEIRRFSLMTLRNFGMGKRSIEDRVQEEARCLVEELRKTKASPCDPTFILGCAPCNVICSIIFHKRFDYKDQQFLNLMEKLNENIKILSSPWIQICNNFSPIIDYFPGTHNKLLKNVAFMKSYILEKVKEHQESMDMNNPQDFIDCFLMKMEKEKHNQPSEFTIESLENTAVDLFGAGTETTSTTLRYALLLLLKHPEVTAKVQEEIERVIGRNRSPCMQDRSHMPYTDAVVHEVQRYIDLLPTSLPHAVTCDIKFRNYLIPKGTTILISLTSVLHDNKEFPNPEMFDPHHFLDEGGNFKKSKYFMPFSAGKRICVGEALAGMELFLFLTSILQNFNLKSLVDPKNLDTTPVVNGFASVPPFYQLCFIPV

## Nc1ccc(Cl)cc1C(=O)c1ccccc1F
[1]
  Potency: inactive
[2]
  Potency: inactive
[3]
  Potency: inactive
[4]
  Potency: 29.8 µM (active)
[5]
  Potency: inactive
[6]
  Potency: inactive
[7]
  Potency: inactive
[8]
  Potency: inactive
[9]
  Potency: inactive
[10]
  Potency: 11 µM (active)
[11]
  Potency: 17.4 µM (active)
[12]
  Potency: inactive
[13]
  Potency: inactive

## O=C1C2(Cl)C3(Cl)C4(Cl)C(Cl)(Cl)C5(Cl)C3(Cl)C1(Cl)C5(Cl)C24Cl (configuration not stated)
[2]
  Potency: 30.1 µM (active) and 65.7 µM (active)
[14]
  Potency: 37.9 µM (active) and 46.5 µM (active)
[15]
  Potency: 60.1 µM (active)
[4]
  Potency: 10.7 µM (active) and 10.4 µM (active)
[5]
  Potency: inactive
[6]
  Potency: inactive
[7]
  Potency: inactive
[8]
  Potency: inactive
[10]
  Potency: 622 nM (active) and 961 nM (active)
[11]
  Potency: 5.55 µM (active) and 6.06 µM (active)
[16]
  Potency: inactive
[12]
  Potency: 12.1 µM (active) and 14.8 µM (active)
[13]
  Potency: 2.78 µM (active) and 3.41 µM (active)

## N#CSCc1ccccc1
[2]
  Potency: inactive
[14]
  Potency: inactive
[3]
  Potency: inactive
[15]
  Potency: inactive
[4]
  Potency: 43.5 µM (active)
[5]
  Potency: inactive
[6]
  Potency: inactive
[8]
  Potency: inactive
[12]
  Potency: inactive

## CCOC(=O)Cc1ccccc1
[2]
  Potency: inactive
[14]
  Potency: inactive
[3]
  Potency: inactive
[15]
  Potency: inactive
[5]
  Potency: inactive
[6]
  Potency: inactive
[8]
  Potency: inactive
[10]
  Potency: inactive
[12]
  Potency: inactive
[13]
  Potency: inactive

## FC(F)C(F)(F)OCC(Cn1cncn1)c1ccc(Cl)cc1Cl (configuration not stated)
[2]
  Potency: inactive
[14]
  Potency: 48.3 µM (active)
[3]
  Potency: inactive
[4]
  Potency: 27.1 µM (active)
[5]
  Potency: inactive
[6]
  Potency: inactive
[8]
  Potency: inactive
[9]
  Potency: 11.2 µM (active)
[11]
  Potency: 1.77 µM (active)
[16]
  Potency: 7.06 µM (active)
[12]
  Potency: inactive
[13]
  Potency: 223 nM (active)

## CCOP(=S)(NC(C)C)Oc1ccccc1C(=O)OC(C)C (configuration not stated)
[2]
  Potency: inactive
[14]
  Potency: 61.1 µM (active)
[3]
  Potency: inactive
[4]
  Potency: 3.06 µM (active)
[5]
  Potency: inactive
[6]
  Potency: inactive
[7]
  Potency: inactive
[8]
  Potency: inactive
[10]
  Potency: 0.2 µM (active)
[11]
  Potency: 1.42 µM (active)
[16]
  Potency: 8.94 µM (active)
[12]
  Potency: inactive
[13]
  Potency: 710 nM (active)

## CCN(CC)Cc1nccn1-c1ccc([N+](=O)[O-])cc1C(=O)c1ccccc1Cl
[2]
  Potency: inactive
[14]
  Potency: inactive
[3]
  Potency: inactive
[4]
  Potency: 10.6 µM (active)
[5]
  Potency: inactive
[8]
  Potency: inactive
[9]
  Potency: 3.09 µM (active)
[11]
  Potency: inactive
[12]
  Potency: 5.35 µM (active)

## O=[N+]([O-])c1cccc2cccc([N+](=O)[O-])c12
[2]
  Potency: inactive
[14]
  Potency: inactive
[3]
  Potency: inactive
[15]
  Potency: inactive
[4]
  Potency: 30.8 µM (active)
[5]
  Potency: 20.1 µM (active)
[6]
  Potency: inactive
[8]
  Potency: inactive
[9]
  Potency: inactive
[11]
  Potency: inactive
[12]
  Potency: inactive

## ClCBr
[2]
  Potency: inactive
[14]
  Potency: inactive
[3]
  Potency: inactive
[15]
  Potency: inactive
[4]
  Potency: inactive
[5]
  Potency: inactive
[6]
  Potency: inactive
[8]
  Potency: inactive
[9]
  Potency: inactive
[10]
  Potency: inactive
[11]
  Potency: inactive
[16]
  Potency: inactive
[12]
  Potency: inactive
[13]
  Potency: inactive

## CC(=O)[O][Sn]([c]1ccccc1)([c]1ccccc1)[c]1ccccc1
[2]
  Potency: 306 nM (active)
[14]
  Potency: 0.154 µM (active)
[3]
  Potency: 0.122 µM (active)
[15]
  Potency: 2.73 µM (active)
[4]
  Potency: 0.243 µM (active)
[5]
  Potency: inactive
[7]
  Potency: inactive
[8]
  Potency: inactive
[9]
  Potency: 0.2 µM (active)
[10]
  Potency: 5.03 µM (active)
[11]
  Potency: 0.894 µM (active)
[12]
  Potency: 1.1 µM (active)
[13]
  Potency: 12600 nM (active)

## O=S(=O)(NS(=O)(=O)C(F)(F)F)C(F)(F)F
[2]
  Potency: inactive
[14]
  Potency: 48.4 µM (active)
[3]
  Potency: inactive
[15]
  Potency: inactive
[5]
  Potency: inactive
[6]
  Potency: inactive
[7]
  Potency: inactive
[8]
  Potency: inactive
[9]
  Potency: 0.447 µM (active)
[10]
  Potency: 39.8 µM (active)
[11]
  Potency: 6.31 µM (active)
[16]
  Potency: 44.7 µM (active)
[12]
  Potency: 38.8 µM (active)

## CC(Cc1ccccc1)N(C)Cc1ccco1 (configuration not stated)
[2]
  Potency: inactive
[14]
  Potency: inactive
[3]
  Potency: inactive
[15]
  Potency: inactive
[4]
  Potency: inactive
[5]
  Potency: inactive
[7]
  Potency: inactive
[8]
  Potency: inactive
[9]
  Potency: 0.776 µM (active)
[11]
  Potency: inactive
[16]
  Potency: inactive
[12]
  Potency: inactive
[13]
  Potency: inactive

## CCn1cc[n+](C)c1 (tested in a mixture with another compound)
[2]
  Potency: inactive
[14]
  Potency: inactive
[3]
  Potency: inactive
[15]
  Potency: inactive
[4]
  Potency: inactive
[10]
  Potency: inactive
[11]
  Potency: inactive
[12]
  Potency: inactive
[13]
  Potency: inactive

## O.O.O.O.O.O.O=S(=O)([O-])[O-].[Ni+2]
[2]
  Potency: inactive
[14]
  Potency: inactive
[3]
  Potency: inactive
[15]
  Potency: inactive
[12]
  Potency: inactive

## ClC(Cl)C(Cl)(Cl)Cl
[2]
  Potency: inactive
[14]
  Potency: inactive
[3]
  Potency: inactive
[15]
  Potency: inactive
[4]
  Potency: inactive
[5]
  Potency: inactive
[6]
  Potency: inactive
[7]
  Potency: inactive
[8]
  Potency: inactive
[10]
  Potency: inactive
[16]
  Potency: 31.1 µM (active)
[12]
  Potency: inactive
[13]
  Potency: inactive

## O=c1[nH]c2cc(Cl)ccc2n1C1CCNCC1
[2]
  Potency: inactive
[14]
  Potency: inactive
[3]
  Potency: inactive
[15]
  Potency: inactive
[4]
  Potency: inactive
[5]
  Potency: inactive
[6]
  Potency: inactive
[8]
  Potency: inactive
[10]
  Potency: inactive
[13]
  Potency: inactive

## O=C(NC(=O)c1ccccc1Cl)Nc1ccc(OC(F)(F)F)cc1
[2]
  Potency: inactive
[14]
  Potency: inactive
[3]
  Potency: inactive
[15]
  Potency: inactive
[5]
  Potency: inactive
[6]
  Potency: inactive
[7]
  Potency: inactive
[8]
  Potency: inactive
[9]
  Potency: inactive
[11]
  Potency: inactive
[12]
  Potency: inactive
[13]
  Potency: inactive
